Most compounds without a hit are left out; they make up all but 1.6% or so of the library.
KCNQ2 pot: potentiators of rat KCNQ2 potassium channel. Potassium voltage-gated channel subfamily KQT member 2 (Rattus norvegicus), O88943. CHO-K1 KCNQ2, FluxOR thallium flux fluorescence; hits give high values. B-score at 10 µM. 0.54% of 310,000 active;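 active = fluorescence ratio B-score at least 3 SD of library B-scores, with initial fluorescence B-score within 3 of them, cut at about 5.3 in these data; same plate scores as AID 2156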;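 note: B-score of peak minus minimum over baseline fluorescence ratio after K+ and Tl+ stimulus; positive B-score means potentiation of KCNQ2 with more thallium influx and brighter signal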
KCNQ2 block: rat KCNQ2 potassium channel inhibitors, primary screen, cell-based, CHO-K1, FluxOR thallium flux, B-score; Potassium voltage-gated channel subfamily KQT member 2 (Rattus norvegicus), O88943; 20 min; hits give low values; B-score at 10 µM; 1.1% of 310,000 active;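 active = fluorescence ratio B-score at most minus 3 library SDs, with starting brightness B-score within 2 library SDs, cut at about -5.5 in these data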
KCNQ2 block conf: rat KCNQ2 potassium channel inhibitors, confirmation, cell-based, thallium flux | shares compounds with KCNQ2 block | KCNQ2-expressing cells, inhibition; hits give low values | activity change, negative = inhibition, % at 10 µM | 57% of 1,000 active | AID 493025, 2011;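 note: 0% = vehicle wells and values are ratio percent relative to vehicle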
KCNQ1 spec: human KCNQ1 channel inhibition, counter-screen for KCNQ2 inhibitor project, cell-based, FluxOR thallium flux; shares compounds with KCNQ2 block; activity change, negative = inhibition, % at 10 µM; AID 493026, 2011; KCNQ1-expressing cells, FluxOR thallium flux fluorescence; hits give low values; 15% of 1,000 active;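 active = activity change at least 3 SD of negative controls below their mean in both duplicate wells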;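 note: CHO cells stably transfected with KCNQ1 and depolarized by potassium stimulus; peak minus minimum fluorescence over baseline after thallium addition; 0% = vehicle negative control and -100% = blank without thallium stimulus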
Target sequence (P51787 whole entry, looked up): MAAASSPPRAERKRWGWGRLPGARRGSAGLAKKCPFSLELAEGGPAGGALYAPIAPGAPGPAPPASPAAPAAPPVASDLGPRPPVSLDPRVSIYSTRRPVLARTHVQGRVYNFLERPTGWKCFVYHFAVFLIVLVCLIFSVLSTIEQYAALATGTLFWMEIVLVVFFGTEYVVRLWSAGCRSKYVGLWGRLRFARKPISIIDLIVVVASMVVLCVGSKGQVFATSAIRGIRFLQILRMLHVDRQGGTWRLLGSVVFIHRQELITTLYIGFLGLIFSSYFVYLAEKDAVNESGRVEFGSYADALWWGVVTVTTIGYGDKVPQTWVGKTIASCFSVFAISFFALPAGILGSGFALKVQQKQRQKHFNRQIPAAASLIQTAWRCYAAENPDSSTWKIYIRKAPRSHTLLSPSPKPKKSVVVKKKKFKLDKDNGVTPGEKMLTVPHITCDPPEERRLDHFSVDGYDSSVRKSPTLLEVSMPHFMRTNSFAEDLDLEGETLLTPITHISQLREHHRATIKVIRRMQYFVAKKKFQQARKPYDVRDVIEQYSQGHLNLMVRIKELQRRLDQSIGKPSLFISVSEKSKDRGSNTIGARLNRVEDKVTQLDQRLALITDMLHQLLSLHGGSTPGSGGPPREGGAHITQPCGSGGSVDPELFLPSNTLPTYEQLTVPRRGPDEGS
CHO parental ctr: thallium flux change in parental CHO cells, counter-screen for KCNQ2 inhibitor project. activity change, % at 10 µM. shares compounds with KCNQ2 block. hits give low values. AID 493029, 2011. 14% of 1,000 active;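 note: 0% = vehicle negative controls with stimulus buffer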
KCNQ2 patch conf: rat KCNQ2 channel inhibitors, confirmation, cell-based, automated patch clamp, single concentration | shares compounds with KCNQ2 block | KCNQ2-expressing cells, automated patch clamp current | calls only at 10 µM | 49% of 550 active | AID 588531, 2011
Numbers without * were called inactive; i = inactive; / = no result given; + = active, no number. Unless noted, the rule behind the calls is not given here.

SMILES	KCNQ2 pot	KCNQ2 block	KCNQ2 block conf	KCNQ1 spec	CHO parental ctr	others
COc1cc(-c2nnc(SCC(=O)N(C)C3CCS(=O)(=O)C3)o2)cc(OC)c1OC (stereo not given)	0.37	i	/	/	/
COC(=O)C(NC(=O)c1ccccc1)=C1C=C(C)OC(C)=C1	5	i	/	/	/
Cc1c(CCOC(=O)CC23CC4CC(CC(C4)C2)C3)sc[n+]1CC(=O)c1ccccc1	-8.5	-8.5*	-20%*	i	i	KCNQ2 patch conf=+
CCC(=O)N1CCc2cc(S(=O)(=O)NCCC(=O)NCc3ccccc3OC)ccc21	/	i	/	/	/
Cc1cc(C)cc(OCC(=O)NN2Cc3ccccc3C2=N)c1	1.1	i	/	/	/
CCCCN(CC)C(=O)c1ccc(-c2ccccc2)cc1	-6.8	-6.8*	-26%*	i	i	KCNQ2 patch conf=i
COCC(CN1CCN(C2=NS(=O)(=O)c3ccccc32)CC1)OC(=O)c1ccc(OC)cc1 (stereo not given)	/	i	/	/	/
COc1ccc(Cc2c(Cl)ncnc2Cl)cc1	/	i	/	/	/
Cc1ccc2c(C)c(C(=O)N(C)Cc3nccn3C)oc2c1C	-7.6	-7.6*	i	i	i
Cc1ccccc1OCC(=O)Nc1ccccc1-c1ccccc1	-6.6	-6.6*	i	i	i
COc1ccc(C(=O)NCC(=O)Nc2ccc(-c3ccccc3)cc2)cc1	0.63	i	/	/	/
CC(C)(C)n1nnnc1C(c1cccs1)N1CCCC2(CCCCC2)C1 (stereo not given)	-7.5	-7.5*	-33%*	-38%*	-30%*	KCNQ2 patch conf=i
CCOC(=O)N1CCN(C(=O)CN(c2cccc(OC)c2)S(C)(=O)=O)CC1	/	i	/	/	/
CCCNC(=O)COc1ccc(-c2nn(C)c(=O)c3ccccc23)cc1	0.81	i	/	/	/
C=CCn1c(=S)[nH]c2sc3c(c2c1=O)CCC3	2.5	i	/	/	/
Cn1cnnc1SCCC(=O)Nc1ccccc1	-8.3	-8.3*	i	i	i
CCOc1ccc(-n2cc(-c3ccccc3)c3c(=O)[nH]cnc32)cc1	0.58	i	/	/	/
O[C@@H](c1cc(C(F)(F)F)nc2c(C(F)(F)F)cccc12)[C@H]1CCCCN1	0.92	i	/	/	/
Cc1cc(Oc2cnn(C(C)(C)C)c(=O)c2Cl)cc(C(C)C)c1	-11	-11*	-34%*	-30%*	-32%*	KCNQ2 patch conf=i
Cc1cc(Cl)ccc1NC(=S)N1CCN(Cc2ccc3c(c2)OCO3)CC1	/	i	/	/	/
CCCCc1ccc(NC(=O)COCC)cc1	1.3	i	/	/	/
O=C(Nc1ccccc1N1CCOCC1)c1cc(-c2ccncc2)nc2ccccc12	-7.2	-7.2*	-50%*	-45%*	-38%*	KCNQ2 patch conf=+
Cc1onc(-c2ccccc2)c1C(=O)Nc1nc(-c2ccccc2)cs1	-7.2	-7.2*	i	i	i
COc1cccc(CSc2nccn2C)c1	2.1	i	/	/	/
Cn1c(CO)nc2c3ccccc3ccc21	1.2	i	/	/	/
SMILES	KCNQ2 pot	KCNQ2 block	KCNQ2 block conf	KCNQ1 spec	CHO parental ctr	others
O=[N+]([O-])c1cccc(-n2cccc2/C=N/Nc2nc(N3CCCCC3)nc(N3CCCCC3)n2)c1	/	i	/	/	/
Cc1ccc(C)c(N2CCN(C(=O)C(Cc3ccccc3)n3cccc3)CC2)c1 (stereo not given)	-7	-7*	-24%*	i	i	KCNQ2 patch conf=i
Cc1sc(-n2c(C)ccc2C)c(C#N)c1C	/	i	/	/	/
O=C(/C=C/c1ccccc1)NCc1ccc2c(c1)OCO2	2	i	/	/	/
COc1ccc(C(=O)OCCc2sc[n+](CC(=O)c3ccccc3)c2C)cc1	1.5	i	/	/	/
COc1cc(NC(=O)c2cc3cccc(OC)c3o2)cc(C(=O)Nc2cccc(C(F)(F)F)c2)c1	-7.6	-7.6*	i	i	i
O=C(CN1CCOCC1)Nc1nc2ccc(F)cc2s1	/	i	/	/	/

Screening results as filed in PubChem BioAssay.
